Test results taken from ChEMBL document CHEMBL3988442, “University of Dundee, Small-Polar-MMV Screening Library” (2021).
In all, about 48,000 compounds went through this assay and about 13,000 (27%) showed an effect of 50% or more. This is one part of the list.

The compounds below were run on Wolbachia pipientis (assay: Anti-Wolbachia Cell-Based Screen). Settings: 5 µM.
Type: functional
Set-up: scale not given: in the data most compounds retested in dose-response had high values

Row | SMILES | Percent Effect
1 | Cn1cc(CN2C[C@@H]3COC[C@]3(COCC3CC3)C2)cn1.O=C(O)C(F)(F)F | 100.8%
2 | CCOc1cc(C(=O)N2CCCC(n3nc(C)nc3C)C2)ccn1 (centres undefined) | 108.5%
3 | CC(C)CCn1cc(C(C(=O)O)N2CCSCC2)cn1 (centres undefined) | 100.1%
4 | Cc1cc(C(=O)N2CCN(Cn3cc(Cl)cn3)CC2)on1 | 0.1609%
5 | NC(=O)C1CN(Cc2c[nH]cn2)CCN(C2CCOCC2)C1 (centres undefined) | -9.995%
6 | OC[C@H]1CN(Cc2c(Cl)cncc2Cl)C[C@H]1CN1CCCCCC1 | -60.78%
7 | CN(CC1COc2ccccc2O1)C(=O)NCCCn1ccnc1 (centres undefined) | -8.094%
8 | CCOCC(=O)NCC(Cc1cccc(F)c1)n1cccc1 (centres undefined) | 6.887%
9 | Cc1ccc(CN2CC(C(=O)NCC3CC3)C3(CCOCC3)C2)s1.O=C(O)C(F)(F)F (centres undefined) | 9.43%
10 | c1ccc(-n2ccc(CN3CCCC3Cn3cncn3)n2)cc1 (centres undefined) | 128.5%
11 | Nc1ncc(CN2C[C@H](C3CC3)[C@@H](N)C2)cn1 | -6.254%
12 | CC(C)(C)c1cn2nc(N3CCC[C@@H]3CO)sc2n1 | -4.736%
13 | Cc1nccn1C1CCCN(C(=O)c2ccc(N3CCCC3)nn2)C1 (centres undefined) | -4.751%
14 | Cc1nc2c(c(N(C)C)n1)CCN(C(=O)c1ccc(N)nc1)C2 | 84.83%
15 | Cc1nc(C2CCCN2Cc2nc(C)c(C)o2)no1 (centres undefined) | -0.5484%
16 | Cc1cc(C)n(CC(C)NCCN2CCc3ccccc32)n1 (centres undefined) | 20.38%
17 | CN1CCN(S(=O)(=O)c2ncn(C)c2Cl)CC1 | 8.331%
18 | COc1cccc(S(=O)(=O)NC(=O)CC2CCCO2)c1 (centres undefined) | 94.52%
19 | COc1cccc(CN2CCCC2c2ccc[nH]2)c1 (centres undefined) | 13.97%
20 | Cc1ccccc1C(=O)N1CCCn2nnc(Cn3cccn3)c2C1 | -4.319%
21 | CS(=O)(=O)c1ccc2c(c1)N(C(=O)c1cccc(F)c1)CCC2 | 5.094%
22 | Cc1sc2nc(CCN)nc(N3CCC(N4CCCC4)CC3)c2c1C | -8.408%

Row | SMILES | Percent Effect
23 | CCc1csc(CNc2nc3c(s2)c(C)nn3C)n1 | -26.31%
24 | CS(=O)(=O)N[C@H]1CN(CCOCc2ccccc2)C[C@@H]1C1CC1 | -6.261%
25 | COc1cc(F)ccc1NC(=O)NCCNC(=O)OC(C)(C)C | 3.046%
26 | Cn1c(N)nnc1SCc1ccc(Cl)cc1Br | -13.54%
27 | O=C(NCC1CCN(C(=O)c2ccoc2)CC1)c1ccccc1Br | -10.47%
28 | Cc1n[nH]c(C2CN(C(=O)c3cc(C4CC4)[nH]n3)CCO2)n1 (centres undefined) | 6.266%
29 | O=C(c1cscn1)N1C[C@@H]2C[C@@H](c3nnc(C4CC4)o3)O[C@@H]2C1 | -5.593%
30 | Cc1oc(C)c(C(=O)Nc2ccccn2)c1C | 13.13%
31 | Cc1csc(C2CCCCN2C(=O)c2cc(C(C)C)[nH]n2)n1 (centres undefined) | 109.6%
32 | Cc1cc(-c2cnc(N3CCCC(C)C3)nc2-c2cccnc2C)on1.Cl (centres undefined) | -3.482%
33 | COCC(=O)Nc1cc(Br)cnc1OCC(F)(F)F | -8.259%
34 | Nc1c(Cl)cnn1C1CCN(Cc2ccccc2)C1 (centres undefined) | -6.784%
35 | CC(C#N)CN(C)C(=O)CCNC(=O)OC(C)(C)C (centres undefined) | 95.62%
36 | COc1ccc(C(=O)N(c2ccc(OC)c(F)c2)C(C)C)cn1 | 3.547%
37 | CC(C)Cc1nc(CS(=O)(=O)c2ccccc2)no1 | -7.933%
38 | Cc1nc(C)n(CC2CCCN2CCc2cccs2)n1 (centres undefined) | -19.79%
39 | Cn1cnc2c1C(COCC1CC1)CN(c1ncccn1)C2.O=C(O)C(F)(F)F.O=C(O)C(F)(F)F (centres undefined) | 100.9%
40 | CC(CCNC(=O)N1CCC1)N(C)C(=O)OC(C)(C)C (centres undefined) | -2.382%
41 | COC(=O)CCNC(=O)c1c[nH]cc1-c1ccccc1OC | 1.896%
42 | Cc1n[nH]c(C)c1C1COCCN1C(=O)Cc1cccc(F)c1 (centres undefined) | -5.544%
43 | CC(=O)N1CCCc2ccc(S(=O)(=O)N3CCCCC3C)cc21 (centres undefined) | -24.19%
44 | Fc1ccccc1-c1cccc(C2CCCN(C3CCOCC3)C2)n1 (centres undefined) | 71.52%

Row | SMILES | Percent Effect
45 | COC(=O)C(c1cc(F)ccc1F)N(C)C(=O)c1csnn1 (centres undefined) | 3.05%
46 | COC(=O)NCC(=O)N1CCC(c2nc3cc(F)ccc3[nH]2)CC1 | -27.28%
47 | Clc1cccc(OCCCN2CCOC(Cn3cncn3)C2)c1 (centres undefined) | 125.7%
48 | CCc1cc(NCCCC2CCOC2)n2nccc2n1 (centres undefined) | -1.009%
49 | COCc1cncc2c1CCN(C(=O)c1cccc(C#N)c1)C2.O=C(O)C(F)(F)F | 95.5%
50 | O=C(c1ccc2[nH]ccc2c1)N1CCCCC1c1nc[nH]n1 (centres undefined) | 5.747%
51 | CCN1CCN(c2ccc(C(=O)NC(C)C(=O)N(C)C)cc2)CC1 (centres undefined) | 1.595%
52 | COc1cccc(S(=O)(=O)CCNC2CCc3ncnn3C2)c1 (centres undefined) | 109.9%
53 | O=S(=O)(Nc1ccc(Oc2ccc3c(c2)OCO3)cc1)N1CCCCC1 | 108.9%
54 | CC1(c2[nH]ncc2C(N)=O)CCN(c2ncccn2)CC1 | 105.4%
55 | CC1(C)OC(=O)N(CC(=O)N2CCC(c3ccccc3Cl)C2)C1=O (centres undefined) | 91.31%
56 | O=C1N[C@@H]2CCN(C(=O)c3ccccc3)[C@@H]2C(=O)N1c1ccc(F)cc1 | 9.769%
57 | COC(=O)CCC(=O)N1CCC2(CN(Cc3cccc(F)c3)C2)C1 | -9.48%
58 | Cc1nc(NC(=O)C2(C)CN(C)CCO2)sc1C.Cl (centres undefined) | 123.3%
59 | CC(C)Oc1ccc(CN2CCC(Cc3nnc(CO)n3C)CC2)cc1 | -3.16%
60 | CC(=O)N1C[C@H](NS(=O)(=O)N2CCOCC2)[C@@H](c2ccc(C)o2)C1 | -11.37%
61 | OC1(CNCCSc2ccccn2)CCCNC1 (centres undefined) | -44.86%
62 | CCN(CC)CC(=O)N1CCCCC1c1nc(C)cs1 (centres undefined) | 131.2%
63 | O=C(NC1CC1)c1cc(Cl)ccc1-n1cnnn1 | 2.892%
64 | CC(C)c1nc(N2CCC(N3CCCC(O)C3)CC2)c2cnn(C)c2n1 (centres undefined) | 109.7%
65 | CCOc1cccc(C(=O)N2CCC3(CC2)[C@H](O)C[C@@H]3OC)c1 | 2.834%
66 | Cc1ccc(C(=O)N(CC(=O)O)CC(C)C)cc1F | 102.6%

Row | SMILES | Percent Effect
67 | CN1CCN(C(=O)C2(NC(N)=O)CCCCC2)Cc2ccccc21 | -12.44%
68 | CN(CC(O)C1CC1)C(=O)c1ccc(-c2nc(C3CC3)n[nH]2)cc1 (centres undefined) | -1.161%
69 | CS(=O)(=O)Cc1cccc(CNS(=O)(=O)c2ccc(F)c(F)c2)c1 | -9.477%
70 | COc1ccccc1-c1ccc(C(=O)N2C[C@H]3CC[C@@H]2CN(C)C3)cc1 | 3.488%
71 | O=S(=O)(NCCN1CC=CC1)c1cncc(Cl)c1 | -9.615%
72 | Cc1cc(CN2CCc3nc(C)n(C)c(=O)c3CC2)[nH]n1 | -18.21%
73 | CCOCc1nc(-c2ccc(F)cc2Cl)n(C2CCN(C)CC2)n1 | 110.7%
74 | CC(C)(C)n1nc(C(=O)NCC2(C(N)=O)CCOCC2)cc1C1CC1 | 8.942%
75 | COc1ncc(-c2ccc(O)cc2)c(OC)n1 | 83.6%
76 | CCc1cnccc1C(=O)NC1CCN(C(=O)OC)CC1 | 94.08%
77 | CCc1cnc(CN(C)C2CCN(CCc3ccccn3)C2)o1 (centres undefined) | -9.613%
78 | CC1CCN(C(=O)c2cn(-c3cc(N4CCSCC4)ncn3)cn2)CC1 | 12.42%
79 | Cc1cc(CC(=O)NCC(O)COc2ccc(F)c(F)c2)n[nH]1 (centres undefined) | -4.204%
80 | CCc1ncc2c(n1)CN(Cc1nc(-c3ccccn3)no1)CC2 | 1.522%
81 | Cc1cc(C)nc(NC(C)Cc2cnccn2)n1 (centres undefined) | -26.5%
82 | CC(C)NC(=O)O[C@H]1COCCN(c2nc3ccccc3s2)C1 | 11.5%
83 | CC(C)(C)c1oc(C(N)=O)cc1CN1CCCCC1CN1CCOCC1 (centres undefined) | -21.84%
84 | Cn1cc(C(=O)N2CCCC(n3cccn3)C2)c2ccccc21 (centres undefined) | -10.45%
85 | CC(C)c1nccn1C1CCCN(C(=O)c2cccc3c2OCO3)C1 (centres undefined) | -5.15%
86 | COc1ccccc1CN1C(=O)O[C@@H]2CN(c3ccccn3)C[C@@H]21 | 2.644%
87 | FC(F)(F)Oc1ccc(-c2noc([C@@H]3Cc4nc[nH]c4CN3)n2)cc1 | -8.285%
88 | CC1CN(C)c2ccccc2CN1C(=O)NCc1ccon1 (centres undefined) | 0.2534%

Row | SMILES | Percent Effect
89 | CCOc1ccccc1C(N)CC(C)C (centres undefined) | -6.989%
90 | CC(=O)N1CCC[C@H]1C(=O)NCCOc1cccc(Cl)c1 | 1.208%
91 | Cc1noc([C@@H]2C[C@H]3OCC[C@H]3N(S(C)(=O)=O)C2)n1 | 0.371%
92 | Cc1nsc(N2CCc3sccc3C2)n1 | 15.05%
93 | Cc1cncc(C(=O)N2C[C@@H](C(=O)O)[C@H](C(C)C)C2)c1 | 102.6%
94 | O=C(CC1CC1)NC[C@]12COC[C@H]1CN(c1ncccn1)C2.O=C(O)C(F)(F)F | -5.322%
95 | CC(C)CCN1CCCC(Cn2cc(CCO)nn2)C1 (centres undefined) | -4.048%
96 | O=C(C1=CC2(CCN(CCO)CC2)c2ccccc21)N1CCCC1.O=C(O)C(F)(F)F | -8.81%
97 | COCCn1ccnc1C1CCCN(C(=O)CSCC2CC2)C1 (centres undefined) | -1.205%
98 | CCN(CC(C)C#N)C(=O)c1cccc(COc2ccc(C)nc2)c1 (centres undefined) | 11.78%
99 | Cc1ccc(CN2C[C@@H]3[C@@H](C(=O)NCC(C)C)CCS(=O)(=O)[C@@H]3C2)cc1.O=C(O)C(F)(F)F | 114.4%
100 | CN(C)c1ncccc1CNC(=O)NCc1cccs1 | 101%
101 | COCCN1C(=O)[C@]2(CC[C@@H]3CN(S(=O)(=O)CC(C)C)C[C@@H]32)N=C1C | -14.47%
102 | CC(C)N1CCC(C(=O)N2CCN(c3cccc(C(=O)O)c3)CC2)CC1 | 106.6%
103 | COc1cccc(CN2CCC(c3nccn3C(C)C)CC2)c1 | 7.494%
104 | Brc1ccc(C2(CNCc3cc[nH]c3)CCOCC2)cc1 | 10.2%
105 | Cc1nc(C2CCCN(C(=O)c3sc(C)nc3C)C2)no1 (centres undefined) | -10.94%
106 | c1ccc(CN2CCCC(CNc3ncnc4c3CCNCC4)C2)cc1 (centres undefined) | 100.7%
107 | CC(C)(C)C(=O)N1CCCC1c1nccnc1Cl (centres undefined) | 155.8%
108 | COc1ccc(S(=O)(=O)NC(=O)c2c(C)noc2C(C)C)cc1OC | 2.156%
109 | CCOCC1CN(S(C)(=O)=O)Cc2nn(C)cc21 (centres undefined) | -37.27%
